# According to PubChem BioAssay (NCATS):
# Several values for one entry are separate records, joined by “and”; a condition that tells them apart may be missing. Equal values may be shown once. Inconclusive results are not listed. A call without a number means that no potency is given here. A number with no mark means an inactive call. Activity calls are given as the source filed them. Calls come from the whole dose curve; as a rule, active = well fitted inhibition curve with a large enough effect; inconclusive = small, poorly fitted or top-dose-only effect; inactive = flat fitted curve, though single readings scatter.
# What was measured:
# [1] = system: CRL-7250; assay: Cytotoxic Profiling of Annotated Libraries Using Quantitative High-Throughput Screening (AID 1296008); details: Five cell lines viability, CellTiter-Glo ATP luminescence, 48-72 h; max response: stronger effect = lower value; note: potency is the fitted concentration of half-maximal effect
# Procedure, shortened: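 Compounds were pin-transferred onto cells and incubated 48 or 72 hr at 37 degree Celsius, 95% humidity. CellTiter-Glo was added, plates sat 10 min at room temperature, then ATP-coupled luminescence was imaged as the viability read-out.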
# [2] = system: PAD; assay: qHTS profiling for inhibitors of Plasmodium falciparum proliferation (AID 504749); details: P. falciparum in erythrocytes, SYBR Green DNA, 72 h; series mostly up to 28.7 µM
# Procedure, shortened: (§1)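 P. falciparum-infected erythrocytes (0.3% parasitemia, 2.5% hematocrit final) were exposed to compounds for 72 h at 37 C in 5% CO2, then lysed with SYBR Green buffer overnight at room temperature; parasite DNA fluorescence was normalized to artemisinin and DMSO controls.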
# [3] = system: PC15; assay: as above; details: P. falciparum in erythrocytes, SYBR Green DNA, 72 h; series mostly up to 28.7 µM
# Procedure, shortened: as §1
# [4] = system: PC26; assay: as above; details: P. falciparum in erythrocytes, SYBR Green DNA, 72 h; series mostly up to 28.7 µM
# Procedure, shortened: as §1
# [5] = system: PC49; assay: as above; details: P. falciparum in erythrocytes, SYBR Green DNA, 72 h; series mostly up to 28.7 µM
# Procedure, shortened: as §1
# [6] = system: SC27B; assay: as above; details: P. falciparum in erythrocytes, SYBR Green DNA, 72 h; series mostly up to 28.7 µM
# Procedure, shortened: as §1
# [7] = system: TAB109; assay: as above; details: P. falciparum in erythrocytes, SYBR Green DNA, 72 h; series mostly up to 28.7 µM
# Procedure, shortened: as §1
# [8] = system: TAB113; assay: as above; details: P. falciparum in erythrocytes, SYBR Green DNA, 72 h; series mostly up to 28.7 µM
# Procedure, shortened: as §1
# [9] = system: TAB165; assay: as above; details: P. falciparum in erythrocytes, SYBR Green DNA, 72 h; series mostly up to 28.7 µM
# Procedure, shortened: as §1
# [10] = system: W2; assay: as above; details: P. falciparum in erythrocytes, SYBR Green DNA, 72 h; series mostly up to 28.7 µM
# Procedure, shortened: as §1
# Note: nearly all actives have a fitted effect of over 60% in size.
smiles,measurement,setting,value
CC1(C)CC[C@]2(C(=O)O)CC[C@]3(C)C(=CCC4[C@@]5(C)CCC(O[C@@H]6OC[C@H](O)[C@H](O)[C@H]6O[C@@H]6O[C@H](CO)[C@@H](O)[C@H](O)[C@H]6O)[C@@](C)(CO)C5CC[C@]43C)[C@@H]2C1 (some centres undefined),max response,[1],-0.0042%
CC1=C(CC(=O)O)c2cc(F)ccc2C1=Cc1ccc(S(C)(=O)=O)cc1,outcome,[1],inactive
CN(C)C/C=C/C(=O)Nc1ccc(C(=O)Nc2cccc(Nc3ncc(Cl)c(-c4c[nH]c5ccccc45)n3)c2)cc1,Potency,[1],164 nM (active) and 263 nM (active)
CC1(C)O[C@]23C[C@H]1C[C@H](OC(=O)c1ccoc1)[C@]2(C)[C@@H](OC(=O)c1ccoc1)CCC3(C)O (some centres undefined),max response,[1],0.391%
N#Cc1ccnc(N2C(=O)CC[C@H]2C(=O)N(c2cncc(F)c2)[C@H](C(=O)NC2CC(F)(F)C2)c2ccccc2Cl)c1,max response,[1],-10.6%
Cc1cc(O)c(C(C)C)cc1O[C@@H]1O[C@H](CO)[C@@H](O)[C@H](O)[C@H]1O,max response,[1],-11.2%
C/C1=C\C[C@H](O[C@@H]2O[C@H](CO)[C@@H](O)[C@H](O)[C@H]2O)/C(C)=C/[C@H]2OC(=O)[C@H](C)[C@@H]2CC1,max response,[1],-3.83%
C=CCc1ccc(O[C@@H]2O[C@H](CO[C@@H]3O[C@@H](C)[C@H](O)[C@@H](O)[C@H]3O)[C@@H](O)[C@H](O)[C@H]2O)cc1,max response,[1],-0.302%
CC(=O)OC1C=C(C(=O)O)C2(CO)CCC(C)C(C)(CCc3ccoc3)C2C1 (centres undefined),max response,[1],-9.02%
CCc1cc2c(=O)c(-c3nc4ccccc4s3)coc2c(CN2CCCCC2)c1O,max response,[1],0.116%
CC1OC(OC2C(C)OC(OC3C(OC(=O)/C=C/c4ccc(O)cc4)C(CO)OC(OC4(COC(=O)/C=C/c5ccc(O)cc5)OC(CO)C(O)C4O)C3OC3OCC(O)(CO)C3O)C(O)C2O)C(O)C(O)C1O (centres undefined),max response,[1],-0.0903%
COC(=O)CC1(O)C(=O)Nc2ccccc21 (centres undefined),max response,[1],3.09%
CC1C/C=C/C=C\CCCCC(O)C/C=C/C(=O)O1 (centres undefined),max response,[1],4.17%
COc1cccc2c1CCC[C@H]2CN(C)CCc1ccc2ccoc2c1,outcome,[1],inactive
COC(=O)c1ccc(O[C@@H]2O[C@H](CO)[C@@H](O)[C@H](O)[C@H]2O)c(OC)c1,max response,[1],-0.304%
O=C(O)Cc1nn(Cc2nc3cc(C(F)(F)F)ccc3s2)c(=O)c2nccnc12,outcome,[1],inactive
O=C1N(CC2CCCCN2)CCN1c1ccccc1 (centres undefined),max response,[1],-3.2%
COc1ccc([C@@H]2N[C@H](C(=O)O)Cc3c2[nH]c2ccccc32)cc1CN1CCN(c2ccccc2F)CC1,max response,[1],-3.7%
CC(=O)OCC(=O)O[C@@H]1[C@H]2[C@@H](OC(=O)c3ccccc3)[C@@H](C)C[C@]2(O)[C@H](OC(C)=O)C2(C)[C@H]3CC(C)(C)C(=O)[C@@H]3CC1(OC(C)=O)[C@@H]2OC(C)=O (some centres undefined),max response,[1],-0.187%
C=C1C[C@]23C[C@H]1CC[C@H]2[C@@]12C=C[C@H](O)[C@@](C)(C(=O)O1)[C@H]2[C@@H]3C(=O)O,max response,[1],-5.97%
COc1cc([C@@H]2Oc3c(OC)cc(CCCO)cc3[C@@H]2CO[C@@H]2O[C@H](CO)[C@@H](O)[C@H](O)[C@H]2O)ccc1O,outcome,[1],inactive
Nc1nonc1C(=Nc1ccc(F)c(Cl)c1)NO,max response,[1],-22.8%
C/C(=C\CO)CC/C=C(\C)C(=O)O[C@H]1[C@H](OC2OC=C(C(=O)O)C3CCC(C)(O)C23)O[C@H](CO)[C@@H](O)[C@@H]1O (some centres undefined),max response,[1],-10.5%
C[C@H]1[C@H](C)CC[C@]2(C(=O)O[C@@H]3O[C@H](CO)[C@@H](O)[C@H](O)[C@H]3O)CC[C@]3(C(=O)O)C(=CCC4[C@@]5(C)CC[C@H](O[C@@H]6O[C@H](CO)[C@@H](O)[C@H](O)[C@H]6O)C(C)(C)C5CC[C@]43C)[C@H]12 (some centres undefined),max response,[1],3.01%
CC1(C)CCC(C)(C)c2cc([C@@H](O)C(=O)Nc3ccc(C(=O)O)cc3F)ccc21,max response,[1],-3.37%
CC(C)(C)NCc1cc(Nc2ccnc3cc(Cl)ccc23)c2c(c1O)CCCC2,max response,[1],1.77%
CC(=O)Oc1cc2c(s1)CCN([C@H](C(=O)C1CC1)c1ccccc1F)C2,max response,[1],-0.62%
OC[C@H]1O[C@@H](Oc2cc(O)cc(/C=C/c3ccc(O)cc3)c2)[C@H](O)[C@@H](O)[C@@H]1O,outcome,[1],inactive
Cc1coc2c1CC1OC1(C)CCC1OC1(C)C2 (centres undefined),max response,[1],4.59%
CN1Cc2c(N)cccc2C(c2ccccc2)C1 (centres undefined),max response,[1],-1.42%
CC(=O)NC(C(=O)OC1CCC(C)(C)C2CC=C3C(=O)OCC3(O)C12C)C(C)C (centres undefined),max response,[1],3.06%
CC1CCC2(NC1)OC1C(=O)C3C4CCC5CC(O[C@@H]6O[C@H](CO)[C@@H](O)[C@H](O)[C@H]6O[C@@H]6O[C@@H](C)[C@H](O)[C@@H](O)[C@H]6O)CCC5(C)C4CCC3(C)C1C2C (some centres undefined),outcome,[1],inactive
OC[C@H]1O[C@@H](n2cnc3c(NCc4ccc(O)cc4)ncnc32)[C@H](O)[C@@H]1O,Potency,[1],6.51 µM (active)
CC1(C)O[C@@]2(C)CC[C@@H]1C[C@@H]2OC1OC(CO)C(O)C(O)C1O (some centres undefined),outcome,[1],inactive
Cc1[nH]cnc1C1CCN(c2nc3cccc4c3n2CCC4=O)CC1,outcome,[1],inactive
COC1CC(=O)C23C(=O)NC(CC(C)C)C2C(C)C(C)=CC3/C=C(\C)CCC1O (centres undefined),outcome,[1],inactive
CC(=O)O[C@@H]1C[C@@]23C[C@@]24CC[C@H](OC2OC[C@@H](O)[C@H](O)[C@H]2O)C(C)(C)[C@@H]4CC[C@H]3[C@]2(C)CC3OC4(C[C@@H](C)C3[C@@]12C)OCC1(C)OC14 (some centres undefined),max response,[1],-1.36%
CC1=C2CC3OC3(C)CCC3OC3(C)CC2OC1=O (centres undefined),max response,[1],-1.41%
COC(=O)C12C(=O)C(C)=C(O)C1(C)C(C)=CC1C34CCC(OC3=O)C(C)(C)C4CCC12C (centres undefined),max response,[1],-4.32%
CC1(C)CC2C(C1)C1(C)CCC13OC3(CO)C2O (centres undefined),max response,[1],-2.76%
CC(=O)OC(C)OC(=O)C(C)c1ccc(-c2ccccc2)c(F)c1 (centres undefined),max response,[1],-4.19%
CC1(C)CC(=O)N(CCCCN2CCN(c3ncccn3)CC2)C(=O)C1,outcome,[1],inactive
CC1(C)C(C=C(Cl)Cl)C1C(=O)OCc1cccc(Oc2ccccc2)c1 (centres undefined),Potency,[2],inactive
same,Potency,[3],inactive
same,Potency,[4],inactive
same,Potency,[5],inactive
same,Potency,[6],inactive
same,Potency,[7],inactive
same,Potency,[8],inactive
same,Potency,[9],inactive
CC1CCC2C(C)(C)C(O)CCC2(C)C12Cc1c(O)cc3c(c1O2)C(N)=NC3 (centres undefined),max response,[1],-9.29%
CCCC1=CC2=C(CO1)C(=O)C(C)(OC(=O)c1c(C)cc(OC)cc1O)C(O)C2 (centres undefined),max response,[1],-27.1%
IC(I)I,Potency,[2],inactive
same,Potency,[3],inactive
same,Potency,[4],inactive
same,Potency,[5],inactive
same,Potency,[6],inactive
same,Potency,[7],inactive
same,Potency,[8],inactive
same,Potency,[9],inactive
same,Potency,[10],inactive
CC(=O)Oc1c(C)cc(OCC(O)CNC(C)C)c(C)c1C (centres undefined),Potency,[2],inactive
same,Potency,[3],inactive
same,Potency,[4],inactive
same,Potency,[5],inactive
same,Potency,[6],inactive
same,Potency,[7],inactive
same,Potency,[8],inactive
same,Potency,[9],inactive
COCCCNCC1COc2ccccc2O1 (centres undefined),max response,[1],1.45%
NCc1c[nH]c(=S)n1C1CCc2c(F)cc(F)cc2C1 (centres undefined),max response,[1],-1.6%
COc1ccc2c3c1O[C@H]1C[C@@H](O)C=C[C@@]31CCN(C)C2,Potency,[2],inactive
same,Potency,[3],inactive
same,Potency,[4],inactive
same,Potency,[5],inactive
same,Potency,[6],inactive
same,Potency,[7],inactive
same,Potency,[8],inactive
same,Potency,[9],inactive
same,Potency,[10],inactive
same,outcome,[1],inactive
COc1cc(/C=C/C(=O)OC2CC(OC(C)=O)C(OC(C)=O)C3C2CCC2C(=O)OC(c4ccoc4)CC23C)ccc1O[C@@H]1O[C@H](CO)[C@@H](O)[C@H](O)[C@H]1O (some centres undefined),max response,[1],-8.1%
NC1CCC(N[C@@H]2C[C@H]2c2ccccc2)CC1 (some centres undefined),max response,[1],1.1%
same,outcome,[1],inactive
C=C1C(=O)O[C@H]2[C@H]1[C@@H](OC(=O)C(C)CO)C[C@@]1(C)[C@H](O)CCC(=O)[C@H]21 (some centres undefined),max response,[1],-10.3%
Cc1onc(-c2ccccc2)c1C(=O)N[C@@H]1C(=O)N2[C@@H]1SC(C)(C)[C@@H]2C(=O)O,max response,[1],4.38%
same,outcome,[1],inactive
CC(C)(O)C1CCC2(C)C3C(O)C4C(C13)C42CO (centres undefined),outcome,[1],inactive
C[C@H]1[C@H](C)CC[C@]2(C(=O)O)CC[C@]3(C(=O)O)C(=CCC4[C@@]5(C)CC[C@H](O[C@@H]6O[C@H](C)[C@@H](O)[C@H](O)[C@H]6O)C(C)(C)C5CC[C@]43C)[C@H]12 (some centres undefined),max response,[1],-5.62%
C[C@@H]1CC[C@]2(C)C(C[C@@H](O)[C@H](O)[C@]23CO3)[C@@]1(C)CCc1ccoc1 (some centres undefined),outcome,[1],inactive
C[C@H](NCc1ccc(OCc2ccccc2F)cc1)C(N)=O,outcome,[1],inactive
CC(C(=O)O)c1ccc(N2Cc3ccccc3C2=O)cc1 (centres undefined),Potency,[2],inactive
same,Potency,[3],inactive
same,Potency,[4],inactive
same,Potency,[5],inactive
same,Potency,[6],inactive
same,Potency,[7],inactive
same,Potency,[8],inactive
same,Potency,[9],inactive
same,Potency,[10],inactive
Cc1c(-c2ccnn2C)cc(C(=O)NCc2ccc(S(C)(=O)=O)cn2)c(=O)n1-c1cccc(C(F)(F)F)c1,max response,[1],0.591% and -4.37% and 3.84%
same,outcome,[1],inactive
NC(=O)c1ncn(C2OC(CO)C(O)C2O)n1 (centres undefined),Potency,[2],inactive
same,Potency,[3],inactive
same,Potency,[4],inactive
same,Potency,[5],inactive
same,Potency,[6],inactive
same,Potency,[7],inactive
same,Potency,[8],inactive
same,Potency,[9],inactive
same,Potency,[10],inactive
CC(C)CC(=O)O[C@@H]1OC=C(CO[C@@H]2O[C@H](CO[C@@H]3O[C@H](CO)[C@@H](O)[C@H](O)[C@H]3O)[C@@H](O)[C@H](O)[C@H]2O)[C@H]2C[C@H](O)[C@@H](CO)[C@@H]12,max response,[1],4.5%
CCN[C@@H]1C[C@H](N)[C@@H](O[C@H]2OC(CN)=CC[C@H]2N)[C@H](O)[C@H]1O[C@H]1OC[C@](C)(O)[C@H](NC)[C@H]1O,max response,[1],-13%
same,outcome,[1],inactive
